This passage reports GFP signal change (wild-type ribosome), OD600 change and RFP signal change results from PubChem BioAssay AID720706 (Broad Institute, 2013).

Structures are written as SMILES. Among all 350,000 compounds or so, about 5,500 (1.6%) were called active.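 The calls were made as follows: active = significant combined selectivity score with lowered wild-type GFP, culture density cut under 30%, mutant RFP and density less affected; inactive = any of these conditions unmet.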 This excerpt belongs to a sample that is enriched for actives.

The experiment is described as follows: reduced GFP signal of wild-type E. coli, primary screen, bacterial rRNA inhibitor project, GFP/RFP fluorescence, OD600, single point (AID 720706). To be noted: E. coli WT GFP vs humanized-ribosome RFP mutants, 24 h; GFP signal change (wild-type ribosome): stronger effect = lower value, DMSO median 0, no signal -100; OD600 change: measured here: OD600 growth, DMSO median 0, no signal -100; RFP signal change: measured here: RFP humanized mutant strains, DMSO median 0, no signal -100, concentration not given here.
`O=C(C[C@@H]1C[C@H]2c3cc(NS(=O)(=O)c4ccc(F)cc4)ccc3O[C@H]2[C@H](CO)O1)NC1CCCC1`: the GFP signal change (wild-type ribosome) is -1.46% (inactive), the OD600 change was -4.87% and the RFP signal change was -0.359%.
Take `COc1ccc(NC(=O)N[C@@H]2CC[C@H](CCn3cc(-c4ccc(OC)cc4)nn3)O[C@@H]2CO)cc1`: the GFP signal change (wild-type ribosome) is -3.5% (inactive), the OD600 change is -6.01% and the RFP signal change is 3.35%.
On the same counts, the results for `O=C1/C(=C/c2ccc(F)cc2)SC(=S)N1CCCC(=O)N1CCCCC1CCO` (centres undefined) are -19.1% (inactive), -28.5% and -4.34%.
The corresponding values for `CS(=O)(=O)N(CC(=O)N1CCc2ccccc2C1)c1ccc(Br)cc1` are -22.4% (active), -11% and 0.676%.
As for `CCOc1ccc2sc(NS(=O)(=O)c3ccc(N)cc3)nc2c1`, the GFP signal change (wild-type ribosome) was -24.1% (active), the OD600 change was -5.58% and the RFP signal change is -5%.
On the same counts, the results for `CCCN(C)C[C@H]1OCCCC[C@@H](C)Oc2ccc(NC(=O)Nc3ccc(F)cc3)cc2C(=O)N([C@@H](C)CO)C[C@H]1C` are -3.85% (inactive), -9.95% and 3.72%.
In the case of `COC(=O)C[C@@H]1CC[C@H]2[C@@H](COC[C@H](O)CN2C(=O)Nc2ccccc2OC)O1`, the GFP signal change (wild-type ribosome) is -0.973% (inactive), the OD600 change is 5.6% and the RFP signal change was 2.71%.
On to `CCCNC(=O)N1[C@H](CO)[C@H]2c3ccccc3N(C(=O)Nc3cccc(Cl)c3)C[C@H]21`, for which the GFP signal change (wild-type ribosome) was -57.4% (inactive), the OD600 change stood at -71.6% and the RFP signal change was -12.8%.
On the same counts, the results for `CC(O)c1ccc(OCCN(C)c2ccccn2)cc1` (centres undefined) are 7.56% (inactive), 9.08% and -0.281%.
For `O=C(Nc1cc(F)ccc1F)N1CC(=O)N2[C@H](CO)[C@@H](c3ccc(-c4cccnc4)cc3)[C@@H]2C1`, the GFP signal change (wild-type ribosome) is -12% (inactive), the OD600 change is -3.71% and the RFP signal change stood at -3.33%.
The corresponding values for `CC(C)(C)C1CCC(=NNC(=O)c2cc(-c3ccccc3)n[nH]2)CC1` (centres undefined) are -8.44% (inactive), 6.81% and -1.93%.
As for `S=C(NN=Cc1ccccn1)Nc1ccccn1`, the GFP signal change (wild-type ribosome) was -3.3% (inactive), the OD600 change is 1.4% and the RFP signal change worked out at -6.11%.
On to `Cc1cc(C)n2nc(C(=O)N3CCN(Cc4ccc5c(c4)OCO5)CC3)nc2n1`, for which the GFP signal change (wild-type ribosome) was 6.71% (inactive), the OD600 change came to 4.13% and the RFP signal change was -0.674%.
The corresponding values for `COc1ccc2c3c(n(C)c2c1)[C@@H](CO)N(C(=O)Nc1ccccc1F)CC31CCN(C(=O)c2ccccc2F)CC1` are -2.62% (inactive), -3.48% and -0.298%.
`CCC(=O)Nc1ccc2c(c1)nc(CCN1CCN(c3ccccn3)CC1)n2C`: the GFP signal change (wild-type ribosome) was 4.56% (inactive), the OD600 change is 7.29% and the RFP signal change is 1.64%.
On the same counts, the results for `CC(=O)N1C[C@@H]2C(c3ccccc3)[C@@H](C1)N2C(=O)NC(C)C` (some centres undefined) are 1.98% (inactive), 3.76% and -1.21%.
Regarding `Cn1c(CCN2CCN(c3ccccn3)CC2)nc2cc(NS(=O)(=O)c3ccc(F)cc3)ccc21`, the GFP signal change (wild-type ribosome) is -28.9% (active), the OD600 change is -17% and the RFP signal change was 3.47%.
Regarding `O=C(/C=C/c1ccc2c(c1)OCCO2)c1ccc(O)cc1`, the GFP signal change (wild-type ribosome) is -19.8% (active), the OD600 change was -11.6% and the RFP signal change turned out to be 6.75%.
On the same counts, the results for `C[C@@H]1CN([C@H](C)CO)C(=O)c2cccc(NC(=O)Nc3ccc4c(c3)OCO4)c2O[C@H]1CN(C)S(=O)(=O)c1ccccc1` are -2.91% (inactive), -5.67% and -1.37%.
The corresponding values for `O=C(NCCc1c[nH]c2ccccc12)c1cccc(Br)c1` are -23% (active), -17% and 3.38%.
The corresponding values for `CC1CN(S(=O)(=O)c2ccc(C(=O)Nc3sccc3C(N)=O)cc2)CC(C)O1` (centres undefined) are -9.92% (inactive), 0.73% and -4.68%.
`O=C(c1ccc(N2CCOCC2)c([N+](=O)[O-])c1)N1CCN(c2ccccc2F)CC1`: the GFP signal change (wild-type ribosome) was -19.6% (inactive), the OD600 change was -35.6% and the RFP signal change was -4.01%.
The corresponding values for `CC(CNC(=O)Cn1cnc2c(OCc3ccccc3)ncnc21)c1ccccc1` (centres undefined) are 8.65% (inactive), 14.8% and 2.69%.
For `COC(=O)CSc1nnc(NC(=O)CCc2ccccc2)s1`, the GFP signal change (wild-type ribosome) was 7.96% (inactive), the OD600 change is 5.71% and the RFP signal change was -0.746%.
On the same counts, the results for `O=C(C[C@@H]1CC[C@H](NC(=O)C2CCC2)[C@@H](CO)O1)NC1CCCCC1` are 3% (inactive), 3.16% and -1.22%.
With `COc1ccccc1S(=O)(=O)N[C@@H]1CC[C@H](CCn2cc(C3CCCC3)nn2)O[C@H]1CO`, the GFP signal change (wild-type ribosome) was 1.1% (inactive), the OD600 change is 3.92% and the RFP signal change was -3.27%.
The corresponding values for `C=CCn1c(-c2sc(-c3ccccc3)nc2C)n[nH]c1=S` are -24.3% (active), -5.31% and 7.62%.
The corresponding values for `COc1ccccc1CN1[C@H](CO)[C@H](c2ccccc2)C12CN(C(=O)c1ccccn1)C2` are -7.66% (inactive), -1.5% and 11%.
On to `CN(C)CCCNC(=O)/C=C/c1ccc(OCc2c(F)cccc2Cl)cc1`, for which the GFP signal change (wild-type ribosome) was -45.5% (active), the OD600 change is -31% and the RFP signal change was -4.52%.
The corresponding values for `Cc1cccc(N2C(=O)SC(N(CC(=O)O)c3cccc(C)c3)C2=O)c1` (centres undefined) are 2.86% (inactive), 2.55% and 2.75%.
On the same counts, the results for `O=C(O)c1ccc(NS(=O)(=O)c2cccc3nsnc23)cc1` are 12.3% (inactive), 9.27% and 0.548%.
On the same counts, the results for `COc1ccc(CCNC(=O)COC(=O)/C=C/c2cccs2)cc1OC` are -13.7% (inactive), -0.226% and 6.24%.
For the molecule `Fc1cccc2ncnc(OCc3ccccc3)c12`, the GFP signal change (wild-type ribosome) was -30.9% (active), the OD600 change is -18% and the RFP signal change was -2.44%.
